For assay [1], the system named is Zika virus NS2B-NS3 protease (unlinked complex). Description: Primary screen GU Rhodamine qHTS for Zika virus inhibitors: Unlinked NS2B-NS3 protease assay (AID 1347159). Note: nearly all actives have a fitted effect of over 60% in size. The gist of the method:
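A qHTS format was used, with compound concentrations ranging up to 114 microM. Each compound was preincubated with 25 nM NS2B-NS3 protease, and the substrate was then added at 1.5 microM. Curves were fitted with a 4-parameter Hill model.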
In general terms: Quantitative high-throughput screening tests each substance at several concentrations.

Assay [2] relates to Zika virus NS2B-NS3 protease (linked construct). Description: Primary screen NINDS Rhodamine qHTS for Zika virus inhibitors (AID 1347160). Note: nearly all actives have a fitted effect of over 55% in size. The gist of the method:
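Kinetic fluorescence (Ex 480 nm, Em 540 nm) over 15 min with 1.5 microM Rhodamine110 peptide and 25 nM linked protease.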

Results filed as inconclusive are left out. A number with no mark means an inactive call. Active and inactive are the calls of the source. Calls come from the whole dose curve; as a rule, active = well fitted inhibition curve with a large enough effect; inconclusive = small, poorly fitted or top-dose-only effect; inactive = no such curve, though single readings can be large or run the other way.

Experimental findings from PubChem BioAssay (NCATS) are described below.
% is set by controls: 0 for no effect and ±100 for the full control effect.

In the case of `Cc1cc2c(c(=O)o1)C=C1CC[C@H]([C@H](C)Cn3cnc(=N)c4[nH]cnc43)C[C@@H]1O2`, the Potency entry in assay [1] and in assay [2] was “inactive” each time.

Regarding `COc1ccc(C#Cc2ccc(C(=O)N3CCC[C@@H](O)C3)c(F)c2)cc1`, the Potency entry in assay [1] and in assay [2] was “inactive” each time.

For `C=CC(=O)Nc1cccc(Nc2nc(Nc3ccc(NC4CN(CCF)C4)cc3OC)ncc2C(F)(F)F)c1`, the Potency entry in assay [1] and in assay [2] was “inactive” throughout.

For the compound `C=CC(C)(O)CC/C=C(\C)C(=O)OC1C(O)C(CO)OC(OC(=O)C23CCC(C)(C)CC2C2=CCC4C5(C)CCC(OC6OC(COC7OCC(OC(C)=O)C(O)C7OC7OC(COC(C)=O)C(O)C(O)C7OC(C)=O)C(O)C(O)C6OC6OCC(O)C(O)C6O)C(C)(C)C5CCC4(C)C2(C)C(O)C3O)C1OC1OCC(OC2OCC(O)C(OC3OCC(O)C(O)C3O)C2O)C(O)C1O` (centres undefined), the activity change, negative = inhibition in assay [1] was 23.6% [at 19.1 µM]; in assay [2] it was -13.7% [at 10.7 µM].

Regarding `C#CCCCn1cc(-c2cccc3c2N[C@H](C)CC(=O)N3)cn1`, the Potency result in assay [1] and in assay [2] was “inactive” in each case.

`COc1cc(C(C)=O)c(OC)c2c1OC(C)(C)C=C2`: the Potency entry in assay [1] and in assay [2] was “inactive” in each case.

Turning to `CO[C@@H]1CC(OC2CCC3(C)C(CCC45CCC(C6=CC(=O)OC6)C(C)(CCC43)C5=O)C2)O[C@H](C)[C@@H]1O[C@@H]1O[C@H](CO[C@@H]2O[C@H](CO)[C@@H](O)[C@H](O)[C@H]2O)[C@@H](O)[C@H](O)[C@H]1O` (some centres undefined), the Potency result in assay [1] and in assay [2] was “inactive” each time.

Consider `Cc1cc2c(F)c(Oc3ncnn4cc(OCC(C)OC(=O)C(C)N)c(C)c34)ccc2[nH]1` (centres undefined), for which the Potency entry in assay [1] and in assay [2] was “inactive” in each case.

Turning to `CN(C)c1ccnc2sc3c(=O)n(N4CCCCCC4)cnc3c12`, the Potency result in assay [1] and in assay [2] was “inactive” in each case.

Regarding `C=C(C(=O)O[C@H]1C/C(C)=C/CC/C(CO)=C/[C@H]2OC(=O)C(=C)[C@H]12)C(O)CO` (some centres undefined), the Potency result in assay [1] and in assay [2] was “inactive” throughout.

Consider `COc1cc2ncnc(Nc3ccc(O)c(Br)c3)c2cc1OC`, for which the Potency result in assay [1] and in assay [2] was “inactive” each time.

Regarding `O=C(c1ccc(OC(F)F)c(C#Cc2ccccn2)c1)N1Cc2cccnc2C1`, the Potency entry in assay [1] and in assay [2] was “inactive” in each case.

On to `Cc1ccc(-c2ncc[nH]2)cc1NC(=O)c1ccc(OCc2ccccn2)cc1`, for which the Potency entry in assay [1] and in assay [2] was “inactive” each time.

Take `COC1CCN(c2cccc(-c3cc(NC(C)=O)nc(-n4nc(C)cc4C)n3)n2)CC1`: the Potency result in assay [1] and in assay [2] was “inactive” each time.

Regarding `NCC1CCN(c2nccc(-c3ccc4ccccc4c3)n2)CC1`, the Potency entry in assay [1] and in assay [2] was “inactive” in each case.

For `CC1(C)CCC2(C(=O)OC3OC(COC4OC(CO)C(O)C(O)C4O)C(O)C(O)C3O)CCC3(C)C(=CCC4C5(C)CCC(OC6OCC(O)C(O)C6O)C(C)(C)C5CCC43C)C2C1O` (centres undefined), the Potency entry in assay [1] and in assay [2] was “inactive” throughout.

Consider `CC(=O)O[C@H]1CC(C)(C)CC2[C@]13CO[C@@]21CCC2[C@@]4(C)CC[C@H](O[C@@H]5OC[C@H](O[C@@H]6O[C@H](CO)[C@@H](O)[C@H](O)[C@H]6O[C@@H]6OC[C@@H](O[C@@H]7O[C@H](CO)[C@@H](O)[C@H](O)[C@H]7O)[C@H](O)[C@H]6O)[C@H](O)[C@H]5O[C@@H]5O[C@H](CO)[C@@H](O)[C@H](O)[C@H]5O)[C@@](C)(CO)C4CC[C@@]2(C)[C@]1(C)C[C@H]3O` (some centres undefined), for which the activity change, negative = inhibition was 0.509% [at 19.1 µM] in assay [1] and -9.67% [at 10.7 µM] in assay [2].

Consider `O=C(Nc1cccnn1)N1CCN(c2nccc(-c3ccc(F)c(F)c3)n2)CC1`, for which the Potency result in assay [1] and in assay [2] was “inactive” in each case.

`CC(C)(F)CC(NC(c1ccc(-c2ccc(S(C)(=O)=O)cc2)cc1)C(F)(F)F)C(=O)NC1(C#N)CC1` (centres undefined): the Potency entry in assay [1] and in assay [2] was “inactive” throughout.

For the compound `O=c1cc(N2CCOCC2)nc2c3ccccc3ccn12`, the Potency result in assay [1] and in assay [2] was “inactive” in each case.

Take `COC1CC/C=C(\C)C(=O)Nc2cc(O)cc(c2)CC(C)CC(OC)C(O)C(C)/C=C(\C)C1OC(N)=O` (centres undefined): the Potency result in assay [1] and in assay [2] was “inactive” each time.

Consider `CNC(=O)[C@@H](c1ccccc1)N1CCc2cc(OC)c(OC)cc2[C@@H]1CCc1ccc(C(F)(F)F)cc1`, for which the Potency result in assay [1] and in assay [2] was “inactive” each time.

With `COc1ccc(Sc2ccc(NC(=O)c3ccccc3Cl)cc2C#N)cc1`, the Potency result in assay [1] and in assay [2] was “inactive” in each case.

As to `O=C(c1c(F)ccc(NS(=O)(=O)N2CC[C@@H](F)C2)c1F)c1c[nH]c2ncc(-c3cnc(C4CC4)nc3)cc12`, the Potency result in assay [1] and in assay [2] was “inactive” each time.

As to `Cc1ccc(-c2cn3c4c(sc3n2)CCCC4)cc1`, the Potency result in assay [1] and in assay [2] was “inactive” each time.

On to `CCCC(=O)C1(c2ccccc2)CCN(C(=O)[C@@H](Cc2ccc(OC)cc2)NC(=O)[C@@H](N)Cc2cncn2C)CC1`, for which the Potency result in assay [1] and in assay [2] was “inactive” each time.

For the compound `O=C1Nc2ccccc2-c2nc3ccccc3c(=O)n2-c2c(O)cccc21`, the Potency result in assay [1] and in assay [2] was “inactive” in each case.
